# Experimental data: publication PMC4336329 (PLoS ONE, 2015)
# About 14,000 (4.5%) of roughly 310,000 compounds showed an effect of 50% or more. The effect is printed as a negative number. The sample holds strong results, similar compounds and a random draw of the others, so the mix is not that of the screen.
# Target: human ether-à-go-go-related gene (hERG) potassium channel (human, UniProt Q12809)
# Assay: primary screen, population patch clamp on CHO cells stably expressing hERG; higher = less effect of the substance
# 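Note: peak tail current of the secondary pulse compared with the same well before compound.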
# Sequence of human ether-à-go-go-related gene (hERG) potassium channel (Q12809 whole entry, looked up): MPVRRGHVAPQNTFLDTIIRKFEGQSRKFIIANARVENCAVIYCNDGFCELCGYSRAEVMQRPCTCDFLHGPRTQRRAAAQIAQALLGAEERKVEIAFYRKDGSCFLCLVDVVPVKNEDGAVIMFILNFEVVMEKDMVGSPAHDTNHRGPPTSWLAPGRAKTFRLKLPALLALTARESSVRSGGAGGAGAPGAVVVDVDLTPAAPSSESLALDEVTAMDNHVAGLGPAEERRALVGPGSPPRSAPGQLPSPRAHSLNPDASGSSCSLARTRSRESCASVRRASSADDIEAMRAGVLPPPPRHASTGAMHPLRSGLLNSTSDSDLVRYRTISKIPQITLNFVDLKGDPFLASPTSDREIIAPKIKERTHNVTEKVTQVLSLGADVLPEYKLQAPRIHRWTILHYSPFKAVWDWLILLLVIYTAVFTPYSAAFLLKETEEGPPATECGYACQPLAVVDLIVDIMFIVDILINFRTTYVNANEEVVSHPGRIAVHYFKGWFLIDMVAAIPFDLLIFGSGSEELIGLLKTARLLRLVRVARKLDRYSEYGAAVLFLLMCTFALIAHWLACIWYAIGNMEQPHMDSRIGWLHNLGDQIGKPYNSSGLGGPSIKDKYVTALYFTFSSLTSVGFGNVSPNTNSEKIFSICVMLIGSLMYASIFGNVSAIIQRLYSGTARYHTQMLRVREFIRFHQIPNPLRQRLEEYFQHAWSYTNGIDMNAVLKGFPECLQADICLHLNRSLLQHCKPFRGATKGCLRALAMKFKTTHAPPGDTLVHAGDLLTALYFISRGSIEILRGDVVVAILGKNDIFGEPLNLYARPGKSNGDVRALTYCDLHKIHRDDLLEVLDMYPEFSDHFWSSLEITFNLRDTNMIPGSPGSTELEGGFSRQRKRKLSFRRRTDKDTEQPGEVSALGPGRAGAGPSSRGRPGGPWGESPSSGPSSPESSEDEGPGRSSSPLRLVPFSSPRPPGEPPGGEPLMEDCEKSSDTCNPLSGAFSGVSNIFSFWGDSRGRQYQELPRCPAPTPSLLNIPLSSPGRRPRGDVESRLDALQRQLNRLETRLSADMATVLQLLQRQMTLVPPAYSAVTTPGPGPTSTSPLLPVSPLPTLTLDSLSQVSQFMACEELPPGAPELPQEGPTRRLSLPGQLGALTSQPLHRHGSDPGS
row,Structure (SMILES),"hERG current change (%, negative = inhibition) at 10uM [%]"
1,O=C(NC(=S)NCc1ccccc1)c1ccc2c(c1)OCO2,-8.81
2,Cc1ccc(CN2CCNC(=O)C2CC(=O)NCC(F)(F)F)o1 (centres unmarked),14.1
3,CCCCOc1ccc(C(=O)N2CCN(c3ncccn3)CC2)cc1,-9.16
4,O=C(COc1ccc(-c2nnco2)cc1)NCc1ccccc1Cl,-6.27
5,COc1ccc(N(C(=O)c2ccncc2)S(=O)(=O)c2ccc(Cl)cc2)cc1,-26.4
6,CCOC(=O)c1ccc(NC(=O)c2cccc(C)c2[N+](=O)[O-])cc1,4.73
7,CCOC(=O)N1CCN(C(=O)COc2cccc3c2CCN(CC)C3=O)CC1,6.35
8,CCN(CCCNC(=O)CSc1cc(=O)n(C)c2cc(Cl)ccc12)Cc1ccccc1,-58.8
9,CCOC(=O)c1ccc(NC(=O)CN2CCN(c3ccccc3)CC2)cc1,5.34
10,CS(=O)(=O)c1ccc(S(=O)(=O)N2CCC(CO)(CCCc3ccccc3)CC2)cc1,-41.4
11,Cc1ccsc1C(=O)C1CCCN(CCO)C1 (centres unmarked),5.34
12,O=C(Nc1ccc(Cl)c(S(=O)(=O)N2CCOCC2)c1)c1ccc2c(c1)OCCO2,12.6
13,COCCn1nnnc1CN(CCc1ccccc1)Cc1cc2ccc(C)cc2[nH]c1=O,-57.2
14,Cc1c(C)c2ccc(OCC(=O)Nc3ccc(N4CCC(C)CC4)cc3)cc2oc1=O,14.7
15,O=C(NC1CCN(C(=O)Nc2ccccc2Cl)CC1)c1ccccc1,4.22
16,CCOC(=O)CSc1nc2ccccc2c(=O)n1-c1ccc(C)cn1,0.327
17,CCn1c(SCC(=O)NCc2ccc3c(c2)OCO3)nnc1-c1ccncc1,13
18,O=C(Nc1ccc(S(=O)(=O)N2CCCCC2)cc1)C1CCN(C(=O)c2ccc(F)cc2)CC1,-33.7
19,OCC1(CC2CCCCO2)CCN(Cc2nc3ccccc3[nH]2)CC1 (centres unmarked),18
20,COc1ccc(OCc2cc(C(=O)O)c(C)o2)cc1,2.69
21,CCN1CCN(c2ccc(N3CCN(C(=O)c4ccc(Br)o4)CC3)nn2)CC1,-71.5
22,COc1ccccc1Oc1ccc(N2CC(C(=O)OCC(=O)c3ccccc3)CC2=O)cc1 (centres unmarked),18
23,O=C(c1cc([N+](=O)[O-])ccc1Cl)N1CCN(c2ccccc2)CC1,-6.43
24,OC(c1ccc2c(c1)OCO2)c1nccc2ccccc12 (centres unmarked),-1.04

row,Structure (SMILES),"hERG current change (%, negative = inhibition) at 10uM [%]"
1,CN(C)CCCNc1oc(-c2ccccc2Cl)nc1S(=O)(=O)c1ccccc1,-43.3
2,Cl.N=C(c1cccc([N+](=O)[O-])c1)N1CCCCCC1,2.26
3,Fc1ccc(/C=N/Nc2nccnc2Cl)cc1,9.05
4,CCOc1ccc(NC(=O)CCN2CCN(S(=O)(=O)c3ccc(F)cc3)CC2)cc1,-16.5
5,c1cc(-c2nnc3n2CCC3)[nH]n1,12.5
6,CCOC(=O)C1CCN(c2c(NCc3ccc(N(C)C)cc3)c(=O)c2=O)CC1,-5.97
7,CCOC(=O)C1CCN(Cc2cccc(Oc3ccc(Cl)cc3)c2)CC1,3.3
8,COCCn1nnnc1C(c1ccc(OC)cc1OC)N1CCN(c2ccccc2F)CC1.Cl (centres unmarked),-9.23
9,CCCC(=O)Nc1nc2nc(C)cc(=O)n2[nH]1,1.2
10,CC(C)/C=C/C(=O)N1CCC(N2CCC(C(=O)N3CCOCC3)CC2)CC1,11
11,O=C(CC(C(=O)O)c1ccc(Cl)cc1Cl)c1ccc(Cl)cc1 (centres unmarked),11.4
12,CSc1cccc(CN2CCCC(CNC(=O)c3ccco3)C2)c1 (centres unmarked),-91.9
13,Cc1ccc(NCCC(=O)c2ccc(Br)cc2)cc1,0.444
14,CCCCCCC[n+]1ccc(-c2cc[n+](CCCCCCC)cc2)cc1.[I-],9.12
15,Cc1cc(C(=O)Nc2ccccc2)oc1C,7.57
16,CCn1cc(CN2CCC(n3nccc3NC(=O)c3ccccc3C)CC2)c(C)n1,-37.9
17,COc1ccc(N2CCN(Cc3nc4ccccc4n3C)CC2)cc1,-18.2
18,CC1CCC2(CC1)NC(=O)N(CC(=O)N(Cc1ccccc1)C(C)(C)C)C2=O (centres unmarked),10.6
19,CC1(c2ccccc2)CC(C)(C)N2C(=O)C(=O)c3cccc1c32 (centres unmarked),19.6
20,COc1ccc(OCc2cc(C(=O)N3CCCCCC3)no2)c(Cl)c1,-11.7
21,CC1(C)CC(=O)c2cc(C(=O)NCc3ccco3)c(=O)n(-c3ccccc3)c2C1,-19.7
22,c1ccc(-c2nc3ccccc3nc2N2CCOCC2)cc1,-54.7
23,COc1ccccc1C1C=C(c2ccc(Cl)cc2)Nc2nc(N3C(=O)CCC3=O)nn21 (centres unmarked),-32.8
24,O=C1CSC(c2ccccc2)N1c1ccc(F)cc1F (centres unmarked),4.37

row,Structure (SMILES),"hERG current change (%, negative = inhibition) at 10uM [%]"
1,CCOC(=O)C1(CCc2ccccc2)CCN(C(=O)C(C)n2cncn2)CC1 (centres unmarked),-14.3
2,Cc1ccc(-n2nnnc2SCC(=O)NCCC2=CCCCC2)c(C)c1,-13.1
3,Fc1cccc(Nc2ncnc3c2cnn3-c2ccccc2)c1,12.1
4,CCOc1ncccc1C(=O)N1CCN(C(c2ccccc2)c2ccccc2)CC1,5.75
5,Cc1ccc(/C=N/NC(=O)CN2CCN(Cc3ccccc3)CC2)s1,-55.8
6,COc1ccc(OC)c(C2=Nn3c(nnc3-c3cc(C)[nH]n3)SC2)c1,-19.7
7,O=C(C1CCN(C2CCN(Cc3ccsc3)CC2)CC1)N1CCOCC1,-3.8
8,COc1ccc(C(=O)OCCN2C(=O)c3ccccc3C2=O)cc1,-5.4
9,Cc1sc2nc(C3CC3)nc(N3CCN(C(=O)c4ccc(F)cc4)CC3)c2c1C.Cl,-69.8
10,CCOc1ccc(S(=O)(=O)N2CCOCC2)cc1NC(=O)CN1C(=O)NC2(CCCCC2)C1=O,-17.9
11,N#CC1(NC(=O)CSc2nnc(Nc3ccccc3F)s2)CCCC1,0.45
12,CCc1ccccc1NC(=O)c1ccc(CN2CCC(Cc3ccccc3)CC2)cc1,-50.8
13,Cn1cc(Br)c(C(=O)N/N=C/c2cccc(OC3CSC3)c2)n1,-2.36
14,CC1CCCN(CCCNC(=O)c2nn(C)c3c2CSc2ccccc2-3)C1 (centres unmarked),-72.5
15,CCOc1ccc(CCNC(=O)C2CCCN(S(=O)(=O)N3CCOCC3)C2)cc1OCC (centres unmarked),0.332
16,CCOc1ccc(N/C(SC)=C(/C#N)C(N)=O)cc1,4.98
17,COc1ccc(Br)c(C(=O)N2CCN(S(=O)(=O)c3cccs3)CC2)c1,-9.75
18,CC(C)(C)N/C=C(\C#N)S(=O)(=O)c1ccc(Br)cc1,-10.5
19,CCNC(=S)N1CCN(c2ccc([N+](=O)[O-])cc2)CC1,-64.5
20,CCc1cc(=O)oc2cc(C)cc(OCC(=O)NC3CCN(Cc4ccccc4)CC3)c12,-36
21,Fc1ccccc1OCCCCCCN1CCCC1,-38.2
22,CC(=O)c1ccc(Nc2c3c(nc4ccccc24)CCCC3)cc1,-53.3
23,CC(NC(=O)Cn1ccsc1=N)C12CC3CC(CC(C3)C1)C2.Cl (centres unmarked),-34.4
24,Cc1oc(-c2cc(F)cc(F)c2)nc1CN1CCN(C(=O)c2ccco2)CC1,-40.5

row,Structure (SMILES),"hERG current change (%, negative = inhibition) at 10uM [%]"
1,CCn1c(COc2cccc(C)c2)nnc1SCC(=O)Nc1cccc(C(=O)O)c1,9.41
2,CC(C)OCCCn1c(SC(C)C(=O)NCC2CCCO2)nc2cc(Cl)ccc2c1=O (centres unmarked),-20.6
3,COc1cc2[nH]c3c(=O)n(CCN4CCCCC4)cnc3c2cc1OC,6.02
4,O=C(NCc1ccccc1Cl)C(=O)NCC1OCCN1S(=O)(=O)c1cccs1 (centres unmarked),-15
5,COc1cc(OC)c(NC(=O)c2cncn2-c2ccc(F)cc2)cc1Cl,-19.7
6,COCCCN=Cc1c(-c2ccccc2)[nH]n(-c2nc3ccccc3s2)c1=O,-75.1
7,COc1ccc(NC(=O)c2ccc(-c3ccc(-c4noc(C)n4)cc3C)cc2)cc1N1CCN(C)CC1.Cl,-76
8,CSCC[C@H](NC(=O)OC(C)(C)C)C(=O)N/N=C/c1cc2ccc(C)cc2nc1Cl,-7.13
9,Cc1cc(C)n(CC(C)NCc2cn[nH]c2-c2ccc(C)c(C)c2)n1 (centres unmarked),-35.7
10,COc1ccc(CNc2nc(SCc3cc(=O)n4cc(Cl)ccc4n3)nc3ccccc23)cc1,-44
11,CCN(C(=S)NCCOC)c1cccc2ccccc12,8.8
12,Nc1ncnc2c1ncn2C1OC(CO)C(O)C1O (centres unmarked),35.7
13,Nc1c2c(nc3ccccc13)CCN(Cc1ccccc1)C2,-56.1
14,CN1C2CCC1CC(OC(=O)c1ccc(Cl)cc1)(C(=O)O)C2.Cl (centres unmarked),1.82
15,CCCCNC(=O)CN1CCN(Cc2ccc3cc(OC)ccc3c2)CC1.O=C(O)C(=O)O,-69
16,O=C(OCC(=O)N1CCc2ccccc21)C1CCCN1S(=O)(=O)c1ccc(Cl)cc1 (centres unmarked),-17.8
17,C[n+]1ccccc1/C=C/c1cc(Br)ccc1O.[I-],14.7
18,Cc1ccc(N(CC(=O)N/N=C/c2cccnc2)S(=O)(=O)c2ccccc2)cc1,-52
19,CCOC(=O)c1cccc(Nc2ncnc3ccc(C)cc23)c1,-59.3
20,COc1ccc(C(=O)NCCc2nnc(SCC(=O)Nc3ccccc3C(C)C)n2C)cc1,-13.3
21,COC(=O)c1ccc2nc(C)c(C)nc2c1,15.8
22,COc1ccc(NC(=O)CC(C)CC(=O)NCc2ccccc2)c(OC)c1 (centres unmarked),-0.642
23,Br.CC(C)(C)C(=O)CN1C2=NCCCN2c2ccccc21,-75.8
